Changes are numbered by the printed parent chain; changes in the protein carry UniProt numbers. Whole data set: some 16,000 sequences, median “ka relative to ugcaugu” near 0.096, cut for the highest 2% near 0.35. What follows is part of a selection rich in the highest values, with near analogues and random picks from the rest.
T1: RBFOX1 RRM RbFoxmut (Fox-RRM*) (Homo sapiens, UniProt Q9NWB1 109-208, R118D;E147R;N151S;E152T)
T1 sequence: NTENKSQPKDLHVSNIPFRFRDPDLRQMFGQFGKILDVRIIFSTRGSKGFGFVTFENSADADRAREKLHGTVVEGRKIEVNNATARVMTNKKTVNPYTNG

B1: UAAGAGC (DNA:RNA)
RNA: GGGAGACCGGAAUUCAGAUUGUCCUAAGAGCUUAAAUCCCGUCGUAGCCACCA
DNA 1: CAATCTGAATTCCGGTCTCCC
DNA 2: TGGTGGCTACGACGGGATT
B2: GACCGCG (DNA:RNA)
RNA: B1 RNA with U25G, A27C, G28C, A29G, G30C, C31G
DNA 1: CAATCTGAATTCCGGTCTCCC
DNA 2: TGGTGGCTACGACGGGATT
B3: GCACUUC (DNA:RNA)
RNA: B1 RNA with U25G, A26C, G28C, A29U, G30U
DNA 1: CAATCTGAATTCCGGTCTCCC
DNA 2: TGGTGGCTACGACGGGATT
B4: UGACGAC (DNA:RNA)
RNA: B1 RNA with A26G, G28C, A29G, G30A
DNA 1: CAATCTGAATTCCGGTCTCCC
DNA 2: TGGTGGCTACGACGGGATT
B5: GCCAGGU (DNA:RNA)
RNA: B1 RNA with U25G, A26C, A27C, G28A, A29G, C31U
DNA 1: CAATCTGAATTCCGGTCTCCC
DNA 2: TGGTGGCTACGACGGGATT
B6: UAUGCGU (DNA:RNA)
RNA: B1 RNA with A27U, A29C, C31U
DNA 1: CAATCTGAATTCCGGTCTCCC
DNA 2: TGGTGGCTACGACGGGATT
B7: GAAAGGG (DNA:RNA)
RNA: B1 RNA with U25G, G28A, A29G, C31G
DNA 1: CAATCTGAATTCCGGTCTCCC
DNA 2: TGGTGGCTACGACGGGATT
B8: GGCACGG (DNA:RNA)
RNA: B1 RNA with U25G, A26G, A27C, G28A, A29C, C31G
DNA 1: CAATCTGAATTCCGGTCTCCC
DNA 2: TGGTGGCTACGACGGGATT
B9: AUAACAC (DNA:RNA)
RNA: B1 RNA with U25A, A26U, G28A, A29C, G30A
DNA 1: CAATCTGAATTCCGGTCTCCC
DNA 2: TGGTGGCTACGACGGGATT
B10: UUAGACU (DNA:RNA)
RNA: B1 RNA with A26U, G30C, C31U
DNA 1: CAATCTGAATTCCGGTCTCCC
DNA 2: TGGTGGCTACGACGGGATT
B11: UCGAAUC (DNA:RNA)
RNA: B1 RNA with A26C, A27G, G28A, G30U
DNA 1: CAATCTGAATTCCGGTCTCCC
DNA 2: TGGTGGCTACGACGGGATT
B12: UCGAAUG (DNA:RNA)
RNA: B1 RNA with A26C, A27G, G28A, G30U, C31G
DNA 1: CAATCTGAATTCCGGTCTCCC
DNA 2: TGGTGGCTACGACGGGATT
B13: UCGAAAU (DNA:RNA)
RNA: B1 RNA with A26C, A27G, G28A, G30A, C31U
DNA 1: CAATCTGAATTCCGGTCTCCC
DNA 2: TGGTGGCTACGACGGGATT
B14: UCGUAUC (DNA:RNA)
RNA: B1 RNA with A26C, A27G, G28U, G30U
DNA 1: CAATCTGAATTCCGGTCTCCC
DNA 2: TGGTGGCTACGACGGGATT
B15: UCGAUUC (DNA:RNA)
RNA: B1 RNA with A26C, A27G, G28A, A29U, G30U
DNA 1: CAATCTGAATTCCGGTCTCCC
DNA 2: TGGTGGCTACGACGGGATT
B16: UCGAUUG (DNA:RNA)
RNA: B1 RNA with A26C, A27G, G28A, A29U, G30U, C31G
DNA 1: CAATCTGAATTCCGGTCTCCC
DNA 2: TGGTGGCTACGACGGGATT
B17: CCAUUAU (DNA:RNA)
RNA: B1 RNA with U25C, A26C, G28U, A29U, G30A, C31U
DNA 1: CAATCTGAATTCCGGTCTCCC
DNA 2: TGGTGGCTACGACGGGATT
B18: UUGGCUG (DNA:RNA)
RNA: B1 RNA with A26U, A27G, A29C, G30U, C31G
DNA 1: CAATCTGAATTCCGGTCTCCC
DNA 2: TGGTGGCTACGACGGGATT
B19: GUGGCUG (DNA:RNA)
RNA: B1 RNA with U25G, A26U, A27G, A29C, G30U, C31G
DNA 1: CAATCTGAATTCCGGTCTCCC
DNA 2: TGGTGGCTACGACGGGATT
B20: GUGGCUC (DNA:RNA)
RNA: B1 RNA with U25G, A26U, A27G, A29C, G30U
DNA 1: CAATCTGAATTCCGGTCTCCC
DNA 2: TGGTGGCTACGACGGGATT
B21: UUGGCUA (DNA:RNA)
RNA: B1 RNA with A26U, A27G, A29C, G30U, C31A
DNA 1: CAATCTGAATTCCGGTCTCCC
DNA 2: TGGTGGCTACGACGGGATT
B22: UUGGCUC (DNA:RNA)
RNA: B1 RNA with A26U, A27G, A29C, G30U
DNA 1: CAATCTGAATTCCGGTCTCCC
DNA 2: TGGTGGCTACGACGGGATT
B23: GUGUGGC (DNA:RNA)
RNA: B1 RNA with U25G, A26U, A27G, G28U, A29G
DNA 1: CAATCTGAATTCCGGTCTCCC
DNA 2: TGGTGGCTACGACGGGATT
B24: GAACUCU (DNA:RNA)
RNA: B1 RNA with U25G, G28C, A29U, G30C, C31U
DNA 1: CAATCTGAATTCCGGTCTCCC
DNA 2: TGGTGGCTACGACGGGATT
B25: CGGUAAG (DNA:RNA)
RNA: B1 RNA with U25C, A26G, A27G, G28U, G30A, C31G
DNA 1: CAATCTGAATTCCGGTCTCCC
DNA 2: TGGTGGCTACGACGGGATT
B26: CCGGUCA (DNA:RNA)
RNA: B1 RNA with U25C, A26C, A27G, A29U, G30C, C31A
DNA 1: CAATCTGAATTCCGGTCTCCC
DNA 2: TGGTGGCTACGACGGGATT
B27: UGCGACA (DNA:RNA)
RNA: B1 RNA with A26G, A27C, G30C, C31A
DNA 1: CAATCTGAATTCCGGTCTCCC
DNA 2: TGGTGGCTACGACGGGATT
B28: CUGGCUG (DNA:RNA)
RNA: B1 RNA with U25C, A26U, A27G, A29C, G30U, C31G
DNA 1: CAATCTGAATTCCGGTCTCCC
DNA 2: TGGTGGCTACGACGGGATT
B29: UGGGCUC (DNA:RNA)
RNA: B1 RNA with A26G, A27G, A29C, G30U
DNA 1: CAATCTGAATTCCGGTCTCCC
DNA 2: TGGTGGCTACGACGGGATT
B30: UGGCUGU (DNA:RNA)
RNA: B1 RNA with A26G, A27G, G28C, A29U, C31U
DNA 1: CAATCTGAATTCCGGTCTCCC
DNA 2: TGGTGGCTACGACGGGATT
B31: UGGGCUG (DNA:RNA)
RNA: B1 RNA with A26G, A27G, A29C, G30U, C31G
DNA 1: CAATCTGAATTCCGGTCTCCC
DNA 2: TGGTGGCTACGACGGGATT
B32: UGGGGGC (DNA:RNA)
RNA: B1 RNA with A26G, A27G, A29G
DNA 1: CAATCTGAATTCCGGTCTCCC
DNA 2: TGGTGGCTACGACGGGATT
B33: CUGUGGC (DNA:RNA)
RNA: B1 RNA with U25C, A26U, A27G, G28U, A29G
DNA 1: CAATCTGAATTCCGGTCTCCC
DNA 2: TGGTGGCTACGACGGGATT

What follows are binders tested against T1, RBFOX1 RRM RbFoxmut (Fox-RRM*) (assay: EMSA; HiTS-Eq, 1 nM pool, 10 min; buffer printed only for the single-RNA assays: 10 mM Tris pH 7.5, 150 mM NaCl, 3.4 mM EDTA, 0.001% NP-40, 30 C). Settings: tags: His6 N-terminal (pET28a); label: 5' 32P.
Procedure, shortened: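 These values rest on relative association constants, computed from read-count changes of each RNA species versus the control reaction and normalised to the cognate motif. Reads came from free RNA recovered by 8% native PAGE after purified RbFox RRM (wild type or mutant) at increasing concentrations was equilibrated for 10 min in 50 µL with 1 nM of a 5′-radiolabelled pool with 7 randomized nucleotides and DNA-annealed flanks.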

Row | Binder | binding signal
1 | B1 | 0.0654 KA relative to UGCAUGU
2 | B2 | 0.101 KA relative to UGCAUGU
3 | B3 | 0.0473 KA relative to UGCAUGU
4 | B4 | 0.069 KA relative to UGCAUGU
5 | B5 | 0.0955 KA relative to UGCAUGU
6 | B6 | 0.108 KA relative to UGCAUGU
7 | B7 | 0.0436 KA relative to UGCAUGU
8 | B8 | 0.149 KA relative to UGCAUGU
9 | B9 | 0.0733 KA relative to UGCAUGU
10 | B10 | 0.0743 KA relative to UGCAUGU
11 | B11 | 0.36 KA relative to UGCAUGU
12 | B12 | 1.31 KA relative to UGCAUGU
13 | B13 | 0.0789 KA relative to UGCAUGU
14 | B14 | 0.192 KA relative to UGCAUGU
15 | B15 | 0.115 KA relative to UGCAUGU
16 | B16 | 0.239 KA relative to UGCAUGU
17 | B17 | 0.131 KA relative to UGCAUGU

Row | Binder | binding signal
18 | B18 | 0.435 KA relative to UGCAUGU
19 | B19 | 0.549 KA relative to UGCAUGU
20 | B20 | 0.125 KA relative to UGCAUGU
21 | B21 | 0.168 KA relative to UGCAUGU
22 | B22 | 0.134 KA relative to UGCAUGU
23 | B23 | 0.132 KA relative to UGCAUGU
24 | B24 | 0.053 KA relative to UGCAUGU
25 | B25 | 0.0872 KA relative to UGCAUGU
26 | B26 | 0.0703 KA relative to UGCAUGU
27 | B27 | 0.0626 KA relative to UGCAUGU
28 | B28 | 0.431 KA relative to UGCAUGU
29 | B29 | 0.115 KA relative to UGCAUGU
30 | B30 | 0.299 KA relative to UGCAUGU
31 | B31 | 0.462 KA relative to UGCAUGU
32 | B32 | 0.0983 KA relative to UGCAUGU
33 | B33 | 0.102 KA relative to UGCAUGU
